PubChem BioAssay (NCATS)
Records with an inconclusive call do not appear. Calls of active or inactive are those of the source. Unless noted, calls follow the shape of the dose curve; as a rule, active = well fitted curve in the direction sought with a large enough effect; inconclusive = small, poorly fitted or top-dose-only effect, or another doubt; inactive = no such curve, though single readings can be large; an effect the other way counts as inactive or inconclusive.

Legend:
[1] = system: CP211; assay: qHTS profiling for inhibitors of Plasmodium falciparum proliferation (AID 504749);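 also: 0% = DMSO vehicle and full inhibition = artemisinin control; nearly all actives have a fitted effect of over 60% in size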; settings: P. falciparum in erythrocytes, SYBR Green DNA, 72 h; series mostly up to 28.7 µM
Method in brief: (§1)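 Parasite proliferation within erythrocytes, 72 h exposure. Endpoint: SYBR Green I fluorescence after overnight lysis at room temperature. Controls: 0.29 uM artemisinin, DMSO.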

[2] = system: CP268; assay: as above; settings: P. falciparum in erythrocytes, SYBR Green DNA, 72 h; series mostly up to 28.7 µM
Method in brief: as §1

[3] = system: CP291; assay: as above; settings: P. falciparum in erythrocytes, SYBR Green DNA, 72 h; series mostly up to 28.7 µM
Method in brief: as §1

[4] = system: CP305; assay: as above; settings: P. falciparum in erythrocytes, SYBR Green DNA, 72 h; series mostly up to 28.7 µM
Method in brief: as §1

[5] = system: CP325; assay: as above; settings: P. falciparum in erythrocytes, SYBR Green DNA, 72 h; series mostly up to 28.7 µM
Method in brief: as §1

[6] = system: DIV14; assay: as above; settings: P. falciparum in erythrocytes, SYBR Green DNA, 72 h; series mostly up to 28.7 µM
Method in brief: as §1

[7] = system: P93_24; assay: as above; settings: P. falciparum in erythrocytes, SYBR Green DNA, 72 h; series mostly up to 28.7 µM
Method in brief: as §1

[8] = Confirmation and Secondary Assay for Modulators of Hemoglobin Beta Chain Splicing at IVS2 654 locus (AID 910);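 also: per-well total GFP intensity by laser scanning cytometry after 2-day treatment; % of control where 0% means no effect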
Method in brief: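 HeLa cells stably carrying EGFP interrupted by mutant beta-globin IVS2-654 intron (CMV-driven) were treated with compound for 2 days at 37C; corrected splicing was scored as total peak GFP intensity per well (488 nm excitation, 500-520 nm emission).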

[9] = Confirmation and Secondary Assay for Modulators of Hemoglobin Beta Chain Splicing at IVS2 705 locus (AID 930);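 also: HeLa cells stably expressing the EGFP-705 splicing reporter; % of control where 0% means no effect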
Method in brief: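 Restored EGFP fluorescence after 2-day compound exposure reports splicing correction in IVS2-705 EGFP reporter HeLa cells; positive control was 500 nM splice-blocking PNA oligo. Signal measured as well total peak GFP intensity (488 nm excitation).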

[10] = biological target: Bile acid receptor (Homo sapiens) (UniProt Q96RI1); assay: qHTS assay for small molecule antagonists of farnesoid X receptor signaling (AID 588526; calls by dose curve; also: % is scaled to controls: 0 for no effect and ±100 for the full control effect)
Method in brief: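 Concentration-response titrations were fitted to the Hill equation for half-maximal inhibition and maximal response, with data normalised to 50 uM chenodeoxycholic acid and DMSO control wells. Cells: FXR-UAS-bla HEK293T, dialyzed FBS.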

[11] = Cell Viability - Jurkat (AID 426;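 active = dose-dependent loss of cell ATP signal giving a full or clear fitted curve, ranked by lower potency value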; also: potency is read from the fitted curve at half-maximal effect); settings: qHTS
Method in brief: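 Jurkat (Clone E6-1) cells, 5000/well in complete medium, exposed to compounds for 40 hr at 37C; intracellular ATP measured by CellTiter-Glo luminescence after 20 min at room temperature. AC50 from Hill fits.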

[12] = Cell Viability - HepG2 (AID 433; calls by dose curve;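 also: potency is read from the fitted curve at half-maximal effect; potency for ATP loss meaning cytotoxicity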); settings: qHTS
Method in brief: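 Read-out is luciferase-based quantitation of cellular ATP as a measure of viable HepG2 cells after 40 h treatment at 37 °C. Signal decrease is scaled between DMSO-only and 100 uM tamoxifen controls, with AC50 fitted by the Hill equation.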

[13] = Cell Viability - N2a (AID 540); settings: N2a mouse neuroblastoma cell viability; activity change, negative = cytotoxicity: at 92.2 µM (top of the series);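 also: plate controls were DMSO alone for no effect and tamoxifen control for full effect; nearly all actives have a fitted effect of over 45% in size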
Method in brief: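 Mouse neuroblastoma N2a cells, 1500/well, exposed to compounds 40 h at 37 °C in complete medium. Viability measured as cellular ATP by CellTiter-Glo luminescence; AC50 from Hill fits of concentration-response.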

[14] = Cell Viability - HUV-EC-C (AID 542); also: % is scaled to controls: 0 for no effect and ±100 for the full control effect; nearly all actives have a fitted effect of over 35% in size
Method in brief: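 HUV-EC-C human vascular endothelial cells, 1000/well, exposed to compound for 40 hr at 37 °C in complete medium. Intracellular ATP was read by CellTiter-Glo luminescence. AC50 came from Hill-equation fits of concentration-response data.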

[15] = Cell Viability - H-4-II-E (AID 543); also: % is scaled to controls: 0 for no effect and ±100 for the full control effect; nearly all actives have a fitted effect of over 35% in size
Method in brief: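 Rat hepatoma H-4-II-E cells, 1500 per well, treated 40 h at 37 °C in complete medium. Cellular ATP read by CellTiter-Glo luminescence; AC50 from Hill fits of concentration-response.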

[16] = Cell Viability - SH-SY5Y (AID 544);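 also: 0% = DMSO alone and -100% = 100 µM tamoxifen; nearly all actives have a fitted effect of over 55% in size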
Method in brief: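 SH-SY5Y human neuroblastoma cells (1500/well) incubated 5 h, then compound-treated 40 h at 37 °C in complete medium. Viability read as intracellular ATP by CellTiter-Glo luminescence after 20 min; AC50 from Hill-equation fits of qHTS concentration-response.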

[17] = Cell Viability - Renal Proximal Tubule (AID 545); settings: renal proximal tubule cells viability, primary cells of rat origin; at 91.7 µM (top of the series);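 also: 0% = DMSO only and -100% = 100 µM tamoxifen; nearly all actives have a fitted effect of over 40% in size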
Method in brief: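 Luminescent ATP signal (CellTiter-Glo) served as the viability read-out after 40 hr compound exposure of freshly isolated rat proximal tubule cells at 37 °C. Concentration-dependent ATP loss was fitted with the Hill equation to give AC50.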

[18] = Cell Viability - Mesenchymal (AID 546); settings: mesenchymal cells viability, qHTS; activity change, negative = cytotoxicity: at 91.7 µM (top of the series);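 also: cells exposed to compound for 40 hours before reading; 0% = DMSO only and -100% = 100 µM tamoxifen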
Method in brief: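 Normal human renal glomerulus-derived kidney mesenchymal cells, 1000 per well in complete medium, were treated with compounds for 40 hr at 37 °C. Viability was read as intracellular ATP by CellTiter-Glo luminescence; AC50 values came from Hill-equation fits of qHTS concentration-response data.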

[19] = qHTS Assay for Identification of Small Molecule Inducers of Hypoxia Response (AID 2120; active = well fitted curve in the direction sought with a large enough effect in the signal ratio, with a control signal flat, not every such curve was filed as active; the % refers to the signal ratio; also: 0% is about no effect)
Method in brief: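 HRE-bla ME-180 cells in Opti-MEM with 0.5% dialyzed FBS, pre-plated 4-5 h, then compound titration for 17 h at 37 degrees Celsius. CCF4 loaded 2.5 h at room temperature; 460/530 nm ratio gave %Activity and AC50 for induction.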

[20] = biological target: Glucocorticoid receptor (Homo sapiens) (UniProt P04150); assay: qHTS assay for small molecule antagonists of glucocorticoid receptor signaling (AID 588533; active = well fitted inhibition curve with a large enough effect in the signal ratio, with a control signal flat, not every such curve was filed as active; the % refers to the signal ratio;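 also: cells stimulated with 2 nM dexamethasone as agonist; % is scaled to controls: 0 for no effect and ±100 for the full control effect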)
Method in brief: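 Antagonist-mode qHTS: compound titrations added to GRE-bla HeLa cells, then dexamethasone 2 nM final; 18 h, 37 C. CCF4 FRET fluorescence normalized to dexamethasone and DMSO; IC50 from Hill fit.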

Sequence of Glucocorticoid receptor (Homo sapiens) (P04150 whole entry, looked up): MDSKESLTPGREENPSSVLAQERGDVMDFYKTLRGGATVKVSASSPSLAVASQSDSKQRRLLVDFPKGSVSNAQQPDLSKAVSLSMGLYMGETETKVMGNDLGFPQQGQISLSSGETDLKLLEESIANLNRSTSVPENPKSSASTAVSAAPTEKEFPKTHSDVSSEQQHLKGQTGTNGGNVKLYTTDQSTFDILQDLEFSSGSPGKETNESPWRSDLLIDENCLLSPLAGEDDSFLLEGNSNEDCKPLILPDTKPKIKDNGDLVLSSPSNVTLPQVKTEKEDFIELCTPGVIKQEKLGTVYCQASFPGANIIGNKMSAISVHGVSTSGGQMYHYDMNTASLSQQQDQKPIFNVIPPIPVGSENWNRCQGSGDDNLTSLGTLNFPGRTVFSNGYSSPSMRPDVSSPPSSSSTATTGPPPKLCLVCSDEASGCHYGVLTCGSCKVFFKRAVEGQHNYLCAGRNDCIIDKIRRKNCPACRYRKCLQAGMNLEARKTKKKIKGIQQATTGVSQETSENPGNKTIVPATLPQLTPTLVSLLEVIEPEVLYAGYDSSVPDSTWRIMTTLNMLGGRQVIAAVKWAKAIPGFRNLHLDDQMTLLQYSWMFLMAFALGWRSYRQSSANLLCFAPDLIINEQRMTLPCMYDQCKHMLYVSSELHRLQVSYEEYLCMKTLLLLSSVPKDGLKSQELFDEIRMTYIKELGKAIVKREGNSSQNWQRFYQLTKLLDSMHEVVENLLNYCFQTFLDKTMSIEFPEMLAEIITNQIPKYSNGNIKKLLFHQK
Sequence of Bile acid receptor (Homo sapiens) (Q96RI1 whole entry, looked up): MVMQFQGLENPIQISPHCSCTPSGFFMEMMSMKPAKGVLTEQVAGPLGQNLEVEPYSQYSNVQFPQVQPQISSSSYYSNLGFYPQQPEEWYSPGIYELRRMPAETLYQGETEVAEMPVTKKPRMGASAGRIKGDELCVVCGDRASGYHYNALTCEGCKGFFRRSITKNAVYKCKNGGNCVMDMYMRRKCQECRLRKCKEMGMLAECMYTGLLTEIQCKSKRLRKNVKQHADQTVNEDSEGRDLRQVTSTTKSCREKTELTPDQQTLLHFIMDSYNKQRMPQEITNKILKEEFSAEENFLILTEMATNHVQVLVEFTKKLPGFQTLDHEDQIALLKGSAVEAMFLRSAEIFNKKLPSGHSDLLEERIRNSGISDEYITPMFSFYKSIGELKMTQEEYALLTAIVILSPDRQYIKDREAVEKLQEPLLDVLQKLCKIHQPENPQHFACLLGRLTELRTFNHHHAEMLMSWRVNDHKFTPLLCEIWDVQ

CC(C)CN(C[C@@H](OP(=O)(O)O)[C@H](Cc1ccccc1)NC(=O)O[C@@H]1CCOC1)S(=O)(=O)c1ccc(N)cc1
inactive: Potency [1] | Potency [2] | Potency [3] | Potency [4] | Potency [5] | Potency [6] | Potency [7]

O=C(O)c1cc(O)c2c(c1)[C@H]([C@H]1c3cc(C(=O)O)cc(O)c3C(=O)c3c(O[C@@H]4OC(CO)C(O)C(O)C4O)cccc31)c1cccc(O[C@@H]3OC(CO)C(O)C(O)C3O)c1C2=O (stereo not given in full)
inactive: Potency [8] | Potency [9]

O=C(O)CCCCCCCCC(=O)O
inactive: outcome [10]

O=C(/C=C/c1ccc(O)c(O)c1)O[C@@H](C(=O)O)[C@@H](OC(=O)/C=C/c1ccc(O)c(O)c1)C(=O)O
inactive: Potency [11] > 92 µM | Potency [12] > 92 µM | activity change, negative = cytotoxicity [13] -0.47% | outcome [14] | Potency [15] | Potency [16] | activity change, negative = cytotoxicity [17] -5.23% | activity change, negative = cytotoxicity [18] 11% | outcome [19] | outcome [10] | Potency [20]

CCC(C)n1ncn(-c2ccc(N3CCN(c4ccc(OCC5COC(Cn6cncn6)(c6ccc(Cl)cc6Cl)O5)cc4)CC3)cc2)c1=O (stereo not given)
inactive: Potency [1] | Potency [2] | Potency [3] | Potency [4] | Potency [5] | Potency [6] | Potency [7]

CC12CCC(CC1=O)C2(C)C (stereo not given)
inactive: Potency [11] > 92 µM | Potency [12] > 92 µM | activity change, negative = cytotoxicity [13] -9.82% | outcome [14] | Potency [15] | Potency [16] | activity change, negative = cytotoxicity [17] -5.29% | activity change, negative = cytotoxicity [18] -11.1% | outcome [19] | Potency [20]

O=C1CC(c2ccccc2)Oc2ccccc21 (stereo not given)
inactive: Potency [8] | Potency [9]
